Results from PubChem BioAssay (NCATS).
Records with an inconclusive call do not appear. Activity calls are given as the source filed them. The call rests on the fitted dose curve; in most records, active means well fitted inhibition curve with a large enough effect; inconclusive means small, poorly fitted or top-dose-only effect; inactive means flat fitted curve, though single readings scatter.

What was measured:
CRL-7250 = normal cell line; assay: Cytotoxic Profiling of Annotated Libraries Using Quantitative High-Throughput Screening (AID 1296008); conditions: Five cell lines viability, CellTiter-Glo ATP luminescence, 48-72 h; max response: active compounds read low; on max response: on the % scale 0 is the no-effect control and ±100 the full control effect
Outline: (§1)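 Compounds were pin-transferred onto cells and incubated 48 or 72 hr at 37 degree Celsius, 95% humidity. CellTiter-Glo was added, plates sat 10 min at room temperature, then ATP-coupled luminescence was imaged as the viability read-out.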

HaCat [1] = assay: as above; conditions: Five cell lines viability, CellTiter-Glo ATP luminescence, 48-72 h; max response: active compounds read low
Outline: as §1

KB-3-1 = assay: as above; conditions: Five cell lines viability, CellTiter-Glo ATP luminescence, 48-72 h; max response: active compounds read low
Outline: as §1

NIH3T3 [2] = assay: as above; conditions: Five cell lines viability, CellTiter-Glo ATP luminescence, 48-72 h; max response: active compounds read low
Outline: as §1

HACAT [3] = assay: qHTS assay to identify novel small-molecules to repurpose for Merkel cell carcinoma treatment (AID 1296009); conditions: MCC and control cell lines, CellTiter-Glo viability, 72 h; at 44.8 µM (top of the series) unless noted
Outline: (§2)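 qHTS format: cells treated with library compounds in DMSO across 8 (NPC) or 11 (MIPE) concentrations. Readout after 72 hr at 37 degree celsius was CellTiter-Glo luminescence.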

MCC-13 = assay: as above; conditions: MCC and control cell lines, CellTiter-Glo viability, 72 h; series mostly up to 46 µM
Outline: as §2

MKL-1 = assay: as above; conditions: MCC and control cell lines, CellTiter-Glo viability, 72 h; series mostly up to 46 µM
Outline: as §2

MKL-2 = assay: as above; conditions: MCC and control cell lines, CellTiter-Glo viability, 72 h; series mostly up to 46 µM
Outline: as §2

UISO = assay: as above; conditions: MCC and control cell lines, CellTiter-Glo viability, 72 h; series mostly up to 46 µM
Outline: as §2

WaGa = assay: as above; conditions: MCC and control cell lines, CellTiter-Glo viability, 72 h; series mostly up to 46 µM
Outline: as §2

SC27B = assay: qHTS profiling for inhibitors of Plasmodium falciparum proliferation (AID 504749);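 further: 0% = DMSO vehicle and full inhibition = artemisinin control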; conditions: P. falciparum in erythrocytes, SYBR Green DNA, 72 h; series mostly up to 28.7 µM
Outline: (§3)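 Parasite proliferation within erythrocytes, 72 h exposure. Endpoint: SYBR Green I fluorescence after overnight lysis at room temperature. Controls: 0.29 uM artemisinin, DMSO.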

TAB109 = assay: as above; conditions: P. falciparum in erythrocytes, SYBR Green DNA, 72 h; series mostly up to 28.7 µM
Outline: as §3

TAB113 = assay: as above; conditions: P. falciparum in erythrocytes, SYBR Green DNA, 72 h; series mostly up to 28.7 µM
Outline: as §3

TAB165 = assay: as above; conditions: P. falciparum in erythrocytes, SYBR Green DNA, 72 h; series mostly up to 28.7 µM
Outline: as §3

W2 = assay: as above; conditions: P. falciparum in erythrocytes, SYBR Green DNA, 72 h; series mostly up to 28.7 µM
Outline: as §3

MCC-26 = assay: qHTS assay to identify novel small-molecules to repurpose for Merkel cell carcinoma treatment (AID 1296009); conditions: MCC and control cell lines, CellTiter-Glo viability, 72 h; series mostly up to 46 µM
Outline: as §2

HEK293T = assay: as above; conditions: MCC and control cell lines, CellTiter-Glo viability, 72 h; at 44.8 µM (top of the series) unless noted
Outline: as §2

NIH3T3 [4] = assay: as above; conditions: MCC and control cell lines, CellTiter-Glo viability, 72 h; at 44.8 µM (top of the series) unless noted
Outline: as §2
Further: nearly all actives have a fitted effect of over 60% in size.

CCN(CCO)CCn1c(Cc2ccccc2)nc2c1c(=O)n(C)c(=O)n2C
inactive: max response (CRL-7250) -2.16% | outcome (HaCat [1]) | max response (KB-3-1) -17.3% | max response (NIH3T3 [2]) -7.24% | outcome (HACAT [3]) | outcome (MCC-13) | Potency (MKL-1) | Potency (MKL-2) | Potency (UISO) | Potency (WaGa)

CNC(C)(C)Cc1ccccc1
inactive: Potency (SC27B) | Potency (TAB109) | Potency (TAB113) | Potency (TAB165) | Potency (W2) | max response (CRL-7250) -3% | outcome (HaCat [1]) | max response (KB-3-1) 16.1% | max response (NIH3T3 [2]) 2.82% | outcome (HACAT [3]) | outcome (MCC-13) | Potency (MKL-1) | Potency (MKL-2) | Potency (UISO) | Potency (WaGa)

C[C@]12CCC(=O)C=C1CC[C@@H]1[C@@H]2CC[C@]2(C)C(=O)CC[C@@H]12
inactive: Potency (SC27B) | Potency (TAB109) | Potency (TAB113) | Potency (TAB165) | Potency (W2) | max response (CRL-7250) -5.91% | max response (HaCat [1]) -13.1% | max response (KB-3-1) -6.1% | max response (NIH3T3 [2]) -1.13% | outcome (MCC-13) | Potency (MCC-26) | Potency (MKL-1) | Potency (MKL-2)

Nc1nc(N)nc(NC2CC2)n1
inactive: Potency (SC27B) | Potency (TAB109) | Potency (TAB113) | Potency (TAB165) | Potency (W2) | max response (CRL-7250) -14.4% | max response (KB-3-1) 8.79% | max response (NIH3T3 [2]) -2.48% | outcome (MCC-13) | Potency (MCC-26) | Potency (MKL-1) | Potency (MKL-2) | Potency (UISO) | Potency (WaGa)

COC(=O)C(Cl)C(=O)OC
inactive: max response (CRL-7250) -1.36% | max response (KB-3-1) -12.1% | max response (NIH3T3 [2]) -7.3% | outcome (HEK293T) | outcome (MCC-13) | Potency (MCC-26) | Potency (MKL-1) | Potency (MKL-2) | Potency (UISO) | Potency (WaGa)

NCCc1ccc(O)cc1
inactive: Potency (SC27B) | Potency (TAB109) | Potency (TAB113) | Potency (TAB165) | Potency (W2) | max response (CRL-7250) -9.28% | max response (HaCat [1]) 1.28% | max response (KB-3-1) -7.48% | outcome (NIH3T3 [2]) | outcome (HEK293T) | outcome (MCC-13) | Potency (MKL-1) | outcome (NIH3T3 [4]) | Potency (UISO)
